# Screening results as filed in PubChem.
# Rows were chosen to be rich in hits. Some 5.5% of all compounds tested hit in one or more screens of this group.
# Integrin act MD: qHTS for Activators of Integrin-Mediated Alleviation for Muscular Dystrophy | hit rate 0.064% among 350,000 | alpha7betagal myoblasts, beta-gal FDG fluorescence, 48 h | Potency, µM (highest dose often 38.3 µM), inactives show at the highest dose activation, most hits filed as activators;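 further: 100% = response of the positive control SU9516; nearly all actives have a fitted effect of over 60% in size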
#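 Alpha7betagal+/- myoblasts (passage 13) were plated 16-24 hr, then exposed to compounds (1:260 dilution of DMSO stock) for 48 hours at 37C. After MPER lysis, β-galactosidase reporter activity was read as FDG fluorescence (ex 480/em 540) after 30 minutes.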
# RORgamma inh: qHTS for inhibitors of ROR gamma transcriptional activity | Nuclear receptor ROR-gamma (Mus musculus), P51450 | Drosophila S2 Gal4-RORgamma UAS-luciferase reporter, 20 h | Potency, µM (series often up to 53.6 µM), for inactives: at the highest dose activity change, negative = inhibition, most hits filed as inhibitors | hit rate 5.4% among 310,000 | AID 2551, 2010; further: on the % scale 0 is the no-effect control and ±100 the full control effect; nearly all actives have a fitted effect of over 60% in size
# Target sequence (P51450 whole entry, looked up, the tested form may be a part): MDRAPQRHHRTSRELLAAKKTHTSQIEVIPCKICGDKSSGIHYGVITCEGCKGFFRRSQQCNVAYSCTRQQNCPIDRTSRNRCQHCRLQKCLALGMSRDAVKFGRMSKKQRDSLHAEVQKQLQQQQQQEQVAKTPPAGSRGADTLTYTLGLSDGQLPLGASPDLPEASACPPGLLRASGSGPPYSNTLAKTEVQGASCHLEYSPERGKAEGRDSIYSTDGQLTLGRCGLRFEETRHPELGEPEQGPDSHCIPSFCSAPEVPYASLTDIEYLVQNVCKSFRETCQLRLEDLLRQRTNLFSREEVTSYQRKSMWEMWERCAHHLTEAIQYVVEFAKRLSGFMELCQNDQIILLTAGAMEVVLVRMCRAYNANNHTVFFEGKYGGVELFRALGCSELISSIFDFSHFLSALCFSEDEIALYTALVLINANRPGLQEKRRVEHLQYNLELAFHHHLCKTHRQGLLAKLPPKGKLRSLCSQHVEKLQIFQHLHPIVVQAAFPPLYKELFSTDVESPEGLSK
#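 Stable Schneider cell line, Gal4 DNA-binding domain fused to ROR gamma, UAS-luciferase. Cmpd 1 hr RT → CuSO4 700 uM final → 20 hr RT → luciferase reagent 10 min → luminescence.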
# uPA generation: qHTS for Inhibitors of Cell Surface uPA Generation; Potency, µM (titrated, usually from 38.3 µM), without a hit: at the top dose activity change, negative = inhibition, usual class: inhibitors; AID 540303, 2011; hit rate 0.31% among 330,000; cell surface uPA generation assay, qHTS; active means well fitted inhibition curve with a large enough effect; inconclusive means small, poorly fitted or top-dose-only effect; inactive means no such curve, though single readings can be large or run the other way; tested in mouse RAW 264.7 cells; further: on the % scale 0 is the no-effect control and ±100 the full control effect; nearly all actives have a fitted effect of over 55% in size
# Gal4-VP16 FLuc: VP16 counterscreen qHTS for inhibitors of ROR gamma transcriptional activity. Drosophila S2 Gal4-VP16 UAS-luciferase, luminescence, 20 h. Potency, µM (titrated, usually from 53.6 µM), inactives show at the top dose activity, negative = inhibition, usual class: inhibitors. hit rate 3.5% among 310,000. AID 2546, 2010;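 further: Gal4-VP16 expression switched on by copper sulfate through the metallothionein promoter; on the % scale 0 is the no-effect control and ±100 the full control effect; nearly all actives have a fitted effect of over 50% in size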
# Chronic BCR inh: qHTS Assay to Find Inhibitors of Chronic Active B-Cell Receptor Signaling; Potency, µM (highest dose often 46.1 µM), inactives show at the highest dose activity change, negative = inhibition, most hits filed as inhibitors; ABC-DLBCL IkBa-CBG/CBR reporter, luminescence ratio, 4 h; AID 493014, 2011; hit rate 0.05% among 340,000; active means well fitted inhibition curve with a large enough effect in the signal ratio, with a control signal flat, not every such curve was filed as active; inconclusive means small, poorly fitted or top-dose-only effect, or effect the other way, or a change in a side signal; the % refers to the signal ratio;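 further: plate controls were basal doxycycline-induced cells for no effect and cells given 10 µM MG132 for full effect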
#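 Doxycycline induced both beetle luciferases in TMD8 lymphoma cells; IKK-driven degradation limits the IkappaBalpha-fused green signal, while red luminescence normalises for cell number and nonspecific effects. Compounds tested up to 46 uM, 4 hrs.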
# Mito fusion act: qHTS Assay for Small Molecule Inhibitors of Mitochondrial Division or Activators of Mitochondrial Fusion | S. cerevisiae fusion-defective mutant growth rescue, CellTiterGlo 48 h | Potency, µM (series often up to 46.1 µM), without a hit: at the highest dose growth rescue (activation), actives largely listed as activators | hit rate 0.23% among 320,000; further: % of control where 0% means no effect; nearly all actives have a fitted effect of over 45% in size
#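 Compounds are tested for their ability to restore growth of mitochondrial fusion-defective yeast strains at non-permissive 37C in YPEG medium over 48 hours. Viability is quantified by luciferase luminescence.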
# An asterisk follows results filed as active; ? = inconclusive; . = not tested or not shown; [ ] = remark or other dose. Unless noted, the call rests on the fitted dose curve; in most records, active means well fitted curve in the direction sought with a large enough effect; inconclusive means small, poorly fitted or top-dose-only effect, or another doubt; inactive means no such curve, though single readings can be large; an effect the other way counts as inactive or inconclusive. Potency means the concentration at half of the fitted maximal effect.
SMILES,Integrin act MD,RORgamma inh,uPA generation,Gal4-VP16 FLuc,Chronic BCR inh,Mito fusion act
CC1CC=CC2C1C(=O)N(Cc1ccccc1)C2c1ccc2ccccc2c1Br (centres undefined),.,?,.,22µM*,.,.
CCN(C(=O)CSc1nnc(C)c(=O)[nH]1)c1cccc2ccccc12,-24%,.,-22%,.,0%,.
CN(C)S(=O)(=O)c1ccc(N2CCCC2)c(C(=O)NCC2CCCO2)c1 (centres undefined),5%,.,-16%,.,0%,-2%
CCOC(=O)c1ccc(NC(=O)C2COc3ccccc3O2)cc1 (centres undefined),-21%,-10%[1.91 µM],0%,5%,?,0%
COc1ccc(/C=C2\SC(=O)N(CCNC(=O)C3=COCCO3)C2=O)cc1,-17%,.,7.1µM*,.,?,-2%
O=C(NC(=S)N1CCc2ccccc21)C1CCC1,14%,2.8µM*,-10%,?,0%,-3%
Cc1ccc(C(=O)CNc2ccc(C)cc2C)cc1,-42%,0%,-2%,-9%,0%,2%
FC(F)(F)c1cccc(N2CCN(C(=S)NC3CCCCC3)CC2)c1,-36%,16µM*,-2%,?,?,-12%
CC(=O)N1CCC(N(CCN2CCOCC2)C(=S)Nc2ccc(C)cc2)CC1,-26%,-1%,-5%,7%,11%,?
Cc1ccc(NC(=O)c2cc(N3C(=O)C=CC3=O)ccc2N2CCOCC2)cc1,-2%,7.1µM*,3%,7.9µM*,7%,-9%
Cn1nc(C(=O)N2CCN(c3cccc(Cl)c3)CC2)c2c1-c1ccccc1S(=O)(=O)C2,-4%,27%,-1%,-11%,7%,11µM*
C/C(CS(=O)(=O)c1ccccc1)=N\O,1%,8%,4%,-5%[10 µM],-1%,-1%
Cc1cc(C)c(S(=O)(=O)Nc2cc(SCC(=O)O)c(O)c3ccccc23)cc1C,-58%,11µM*,-3%,?,-7%,-9%
CCOC(=O)c1c(NC(=O)CNCCOC)sc2c1CCCC2,5%,1.3µM*,4%,1.6µM*,?,3%
O=C(Nc1ccc(F)c(Cl)c1)c1cc(S(=O)(=O)NCc2ccc3c(c2)OCO3)ccc1F,.,.,.,.,-12%,.
Fc1ccc(NC(=S)Nc2ccccc2Cl)cc1,-34%,?,-3%,-7%,0%,2%
CC(C)(C)c1ccc(/C=C/C(=O)Nc2ccc3c(c2)OCCO3)cc1,.,?,.,?,.,15µM*
Cc1ccc(OCC(=O)N/N=C/c2cccc3cccnc23)cc1,-29%,16µM*,5%,?,?,-1%
Cn1c(/C(C#N)=C(\O)CN2CCN(Cc3ccccc3)CC2)nc2ccccc21,-11%,5.6µM*,-2%,22µM*,1%,1%
NCCCCCc1nnc(SCc2ccccc2Cl)o1,12%,1µM*,-2%,0.45µM*,?,-7%
O[C@H](CN1CCN(c2cccc(Cl)c2)CC1)C(c1ccccc1)c1ccccc1,.,?,.,-4%,.,.
O=C(NNC(=S)Nc1ccc(Cl)cc1Cl)c1ccncc1,15%,?,2%,11µM*,?,-2%
Cc1ccccc1NC(=O)CN1C(=S)NC(C)(C)CC1C (centres undefined),-12%,?,4%,?,4%,-7%
CCCNC(=O)N1N=C(c2ccc(N)cc2)c2cc3c(cc2C1C)OCO3 (centres undefined),.,26%,.,1%,.,.
CCOc1ccc(CCNC(=O)C2CC(=O)N(C3CCCC3)C2)cc1OCC (centres undefined),-26%,4%,-6%,-1%,-22%,-2%
Cc1ccc(NC(=S)NCCSc2ccc(Cl)cc2)cc1,-18%,0.79µM*,4%,0.89µM*,-8%,9%
COc1cc(OC)c(C(=O)O/N=C(\N)c2ccccn2)cc1OC,5%,27%,?,2%,-9%,8%
CCN(CC)C(=O)c1cc(C(C)(C)C)c(O)c(C(C)(C)C)c1,1%,10µM*,3%,-3%,?,2%
O=C(NNc1ncnc2c1cnn2-c1ccc(F)cc1)c1ccco1,44%,8.9µM*,-2%,10µM*,8%,-6%
